# GIRK2 act: GIRK2 channel activators by thallium flux; activation (% efficacy), % for hits at 37.5 µM; 34,000 tested, under 10 active; HEK293 GIRK2/NPY4 cells, thallium flux fluorescence; P48051;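 active = primary screen hit, no activity in plain HEK293 cells, and in GIRK2-only cells above 5% efficacy rising with concentration; inactive = the rest, including fluorescent compounds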;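 note: efficacy is normalized control-subtracted fluorescence 15 s after thallium addition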
# Target sequence (P48051 whole entry, looked up): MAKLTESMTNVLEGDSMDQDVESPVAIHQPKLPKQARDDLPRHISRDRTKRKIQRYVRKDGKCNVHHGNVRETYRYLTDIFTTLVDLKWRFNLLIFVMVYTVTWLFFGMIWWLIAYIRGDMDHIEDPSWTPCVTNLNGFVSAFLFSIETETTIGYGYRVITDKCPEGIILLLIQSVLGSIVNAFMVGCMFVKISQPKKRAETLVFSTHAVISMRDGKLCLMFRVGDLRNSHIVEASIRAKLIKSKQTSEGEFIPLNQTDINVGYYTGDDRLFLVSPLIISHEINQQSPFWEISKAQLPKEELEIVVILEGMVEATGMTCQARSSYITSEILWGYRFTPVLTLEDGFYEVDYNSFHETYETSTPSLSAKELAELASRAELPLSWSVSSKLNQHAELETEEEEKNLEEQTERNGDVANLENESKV
# AMPAR-TARP mod: GluA2-stargazin AMPA receptor complex modulation | HEK293 GluA2+stargazin, membrane potential dye (FDSS), glutamate EC50; hits were called plate by plate, in both directions | 3.5% of 40,000 active | O88602+P19491 | calls only at 30 µM | AID 1259245;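 active = any of four per-well response measures lying three or more SD from its plate-wide compound average, in either direction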
# Starred values were filed as active, the others as inactive; i = inactive; / = not tested or not shown; + = active, no number; ! = a repeat was not active. This is one part of a sample in which hits are shown more often than they occur.
SMILES,GIRK2 act,AMPAR-TARP mod
Cc1c(Cl)cccc1S(=O)(=O)NCC(O)c1ccc(C(F)(F)F)cc1 (stereo not drawn),i,+
COc1ccc(C(CNC(=O)C2CCCCC2)N2CCOCC2)cc1 (stereo not drawn),/,+
CCC(C)NC(=O)c1cc2cccc(OC)c2oc1=O (stereo not drawn),i,i
COc1ccccc1Nc1nc(N2CCOCC2)c2ccccc2n1,/,+
O=C(Cn1cnc(-c2ccccc2)cc1=O)N1CCN(c2ccccc2Cl)CC1,i,i
O=C(Nc1c2c(nn1-c1cccc(Cl)c1)CS(=O)C2)C1CCCCC1 (stereo not drawn),i,+
CC(C)N(CC#CCNS(=O)(=O)c1ccc(OC(F)(F)F)cc1)C(C)C,/,+
COc1ccc(Cl)cc1NC(=O)Nc1ccc2c(c1)CCC(=O)N2C,i,i
COc1ccc(CCC(=O)Nc2cccc(-n3c(C)nc4ccccc4c3=O)c2)cc1,/,+
COc1cccc(C(=O)Nc2cc(C3CC3)nn2-c2nc(C(C)C)cc(=O)[nH]2)c1OC,i,i
COc1ccc(OC)c(-c2ccc(=O)n(CCNC(=O)Nc3cc(C)cc(C)c3)n2)c1,i,+
COC(=O)c1sc2ccccc2c1NC(=O)C1CCCCC1,/,+
COc1cc(OC)c(NC(=O)Cn2cnc3c(-c4ccc(C)cc4)csc3c2=O)cc1Cl,i,i
COc1ccccc1CNC(=O)CC1CCCCN1S(=O)(=O)c1ccc(Cl)cc1 (stereo not drawn),/,i
CC(CCc1ccccc1)NC(=O)Cc1csc(Nc2ccccc2)n1 (stereo not drawn),i,+
CCc1ccccc1NC(=O)Cn1nc(SC)c(S(=O)(=O)c2ccc(F)cc2)c1N,/,i
CC(=O)C(C)n1c(-c2ccccc2)cn2c3c(=O)n(C)c(=O)n(C)c3nc12 (stereo not drawn),i,i
Cc1cccc(C)c1OCC(O)Cn1c(C2CC2)nc2ccccc21 (stereo not drawn),i,i
O=C(CSc1ccc(NC(=O)c2cccs2)nn1)Nc1cccc(C(F)(F)F)c1,i,i
CCOC(=O)c1ccc(Nc2cc(C)nc(-n3cc([N+](=O)[O-])cn3)n2)cc1,i,i
Cc1cc(C)n(-c2ccc(N3CCC(C(=O)Nc4nc5c(s4)CCCC5)CC3)nn2)n1,i,i
CCOc1ccc(-n2nnc(C(=O)NCc3ccccc3)c2N)cc1,i,i
Cc1ccc(-c2csc(NC(=O)CCCS(=O)(=O)c3ccc(F)cc3)n2)cc1,/,i
Cc1noc(C2CN(S(=O)(=O)c3cccc(Cl)c3C)C2)n1,i,+
CN(C)C(CNC(=O)c1cccc(C(F)(F)F)c1)c1ccccc1Cl (stereo not drawn),i,i
SMILES,GIRK2 act,AMPAR-TARP mod
Cc1ccc(S(=O)(=O)N2CCC(C(=O)Nc3sc4c(c3C(N)=O)CCC4)CC2)cc1,i,i
CC(=O)CC1(O)C(=O)N(CCOc2ccc(C(C)(C)C)cc2)c2ccccc21 (stereo not drawn),i,+!
CCc1ccc(S(=O)(=O)NCC2CCN(C3CCCC3)CC2)cc1,/,i
CS(=O)(=O)c1ccc(CC(=O)Nc2nc(-c3ccc(Cl)cc3Cl)cs2)cc1,/,i
CCOC(=O)c1sc2cccc(F)c2c1S(=O)(=O)Nc1ccc2c(c1)OCCO2,/,i
COc1ccc(-c2cc(CC(=O)NCCN3CCOCC3)no2)cc1,i,/
COc1ccccc1NC(=O)CSc1ccc(-c2cc(OC)c(OC)c(OC)c2)nn1,i,i
O=C(Nc1c(Cl)cccc1Cl)C1CCCCC1,/,+
Cc1ccc(C(CNC(=O)c2cccs2)N2CCOCC2)cc1 (stereo not drawn),i,i
O=C(Cc1ccc(NC(=O)c2ccc3c(c2)OCO3)cc1)NCc1cccs1,i,i
COc1cccc(CNC(=O)C(=O)Nc2ccc3c(c2)N(C(=O)C(C)C)CCC3)c1,i,+
COC(=O)C1=C(CS(=O)(=O)c2cc(Cl)ccc2OC)NC(=O)NC1c1ccccc1 (stereo not drawn),i,+
CN(c1ccc(F)cc1)S(=O)(=O)c1ccsc1-c1nc(-c2ccc(F)cc2)no1,i,i
O=C(NCC1CCN(c2cnccn2)CC1)C(=O)Nc1cccc(C(F)(F)F)c1,i,i
COc1cc([N+](=O)[O-])ccc1NC(=O)c1ccc(=O)n(Cc2ccc(F)cc2)c1,i,+
Cc1ccc([N+](=O)[O-])cc1S(=O)(=O)NC1CC(C)(C)NC(C)(C)C1,/,+
COc1ccccc1/C=C/C(=O)c1cc(C)ccc1O,/,i
CCOC(=O)Cn1c(=O)c2c(nc(-n3nc(CC)cc3CC)n2C(C)C)n(C)c1=O,/,i
Cc1ccc(S(=O)(=O)/C(C#N)=C/N2CCN(Cc3ccc4c(c3)OCO4)CC2)cc1C,i,i
CSc1cccc(NC(=O)c2n[nH]c3ccccc23)c1,i,i

# Screening data from PubChem BioAssay.
